We go through 40 compounds from PubChem BioAssay (NCI).

Structures are written as SMILES. Values joined by “and” are separate entries in the source; they are usually repeats but may differ in a detail not shown here. Identical values can stand only once. Compounds without any hit were thinned out: in the full panel of roughly 83,000, 20% have a hit.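 Single-dose data. Exposure time 48 hours. Values below 10 considered active.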 A number with no mark means an inactive call. Active and inactive are the calls of the source.

The experiment concerns MDA-MB-468 breast. The experiment can be described thus: NCI-60 one-dose screen, 48 h (100 = growth as untreated, 0 = no growth, -100 = all killed). The following applies: 10 µM unless noted.
For `C=CCNCCC#N`, the growth was 98.1%.

With `Cc1ccc(NC(=O)C2CCC(CN3CCN(C)CC3)CC2)cc1Nc1nccc(-c2cccnc2)n1` (stereo not given), the growth was 94.8%.

Take `N#Cc1c(-c2ccc(F)cc2)c(C#N)c2c(C#N)c(N)nn2c1N`: the growth is 83.5%.

For the compound `Cc1nccc2c3ccc(OCc4cn(-c5ccc(Cl)cc5)nn4)cc3n(CCCc3ccccc3)c12`, the growth was 10.6%.

Turning to `COC(=O)C1=Nc2ccc(F)cc2/C1=C\c1sc(Nc2ccc(O)cc2)nc1O`, the growth is 56.1%.

As for `CNC(=O)c1cc(N2CCc3cc(NC(=O)Nc4ccc(Cl)c(Cl)c4)ccc32)ccn1`, the growth is 84.5%.

`CCOC(=O)c1c(/N=C2\SC(=O)/C(=C\C(=O)OC)N2NC)sc2c1CCN(C(=O)OCC)C2`: the growth was 100%.

On to `COc1ccc2nc(SCC(=O)Nc3ccccc3C)[nH]c2c1`, for which the growth was 98%.

With `C=C1CC[C@@H]2[C@](C)(COC(C)=O)[C@H](OC(C)=O)CC[C@@]2(C)[C@@H]1CC(Sc1ccccc1)C1=CCOC1=O` (stereo not given in full), the growth was -61.1% (active).

`N[C@@H](CO)C(=O)O`: the growth is 103%.

For `BrCc1cccc(C[P+](c2ccccc2)(c2ccccc2)c2ccccc2)c1`, the growth was -12.4% (active).

Regarding `COc1cccc(-c2nc3occn3c2-c2ccnc(NCCNS(=O)(=O)c3ccc(C(F)(F)F)cc3)n2)c1`, the growth is 77.4%.

Regarding `Nc1nc(Nc2ccc(F)cc2)nn1C(=O)c1cc(Cl)ccc1Cl`, the growth was 60.6%.

Turning to `CN(C)c1ccc(/C=C\c2ccnc3ccccc23)cc1`, the growth is 31.2%.

For the compound `CN(C)CCCN1c2ccccc2CCc2ccccc21`, the growth was 39.6%.

As for `CNCCn1c(=O)c2cc(OC)c(OC)cc2c2ccc3cc4c(cc3c21)OCO4`, the growth was -53.9% (active).

With `CCN1CCN(c2cc(C)nc(N(CCCNc3ccnc4cc(Cl)ccc34)Cc3cccs3)n2)CC1`, the growth is -26.4% (active).

Take `S=c1[nH]nc(CSc2ncnc3c2c(-c2ccccc2)cn3-c2ccc(Cl)cc2)o1`: the growth is 108%.

In the case of `O=C(NCCCl)c1cc(Cl)cc(Cl)c1`, the growth is 108%.

Turning to `CCCCN(CCCC)CCCO`, the growth was 106%.

As to `CCCCCc1ccc(S(=O)(=O)Nc2cc(-c3csc(NC(=O)CN4CCN(CCO)CC4)n3)ccc2OC)cc1`, the growth was 69.1%.

As for `O=[N+]([O-])c1ccc(Oc2ccc(-c3ccccc3)cc2)cc1`, the growth is 71.4%.

Consider `Cn1cc(-c2nn3cc(-c4cccs4)nc3s2)c2cc(F)ccc21`, for which the growth was 44.4%.

Consider `O=C(N/N=C/c1ccco1)c1[nH]c2ccc(Br)cc2c1-c1ccccc1`, for which the growth is 14.9%.

As for `COc1ccccc1NC(=O)OCC12COCN1COC2`, the growth was 101%.

For the compound `O=S(=O)(NCCNc1cc(-c2cn(-c3ccccc3)nc2-c2cccc(O)c2)ccn1)c1ccc(Br)cc1`, the growth is -28.5% (active).

Regarding `CO[C@H]1C[C@@H]2CC[C@@H](C)[C@@](O)(O2)C(=O)C(=O)N2CCCC[C@H]2C(=O)O[C@H]([C@H](C)C[C@@H]2CC[C@@H](OP(C)(C)=O)[C@H](OC)C2)CC(=O)[C@H](C)/C=C(\C)[C@@H](O)[C@@H](OC)C(=O)[C@H](C)C[C@H](C)\C=C/C=C/C=C/1C`, the growth is 39.9%.

Consider `CCC(=O)Sc1ccccc1C(=O)Nc1ccc(Cl)cc1`, for which the growth is 27%.

For the compound `O=C(NO)c1ccc(Cn2c(=O)n(CCc3ccc(O)cc3)c(=O)c3ccccc32)cc1`, the growth is 29.8%.

In the case of `Cc1nn(-c2ccc(Br)cc2)c2nc(CCl)[nH]c(=O)c12`, the growth was 94%.

With `COc1ccc(/C=N/NC(=O)Cn2c(-c3ccc(S(C)(=O)=O)cc3)nc3cc(Cl)ccc32)cc1`, the growth is -18.5% (active).

Turning to `Cc1ncc(C(=O)Nc2ccc(CN3CCN(C)CC3)c(C(F)(F)F)c2)cc1C#Cc1ccc(N)nc1`, the growth was 10.9%.

Consider `COC(=O)[C@@H](Cc1c[nH]c2ccccc12)NC(=O)[C@H](Cc1ccccc1)NCc1ccncc1`, for which the growth is 103%.

Turning to `CC(C(=O)O)N1C(N)=NNC1c1ccccc1O` (stereo not given), the growth was 104%.

Regarding `O=C1CN2CCC1C/C2=C\c1ccnc2c(Cl)cccc12` (stereo not given), the growth was 90.8%.

With `N#C/C(=N\Nc1ccc(F)cc1)C(=O)Nc1cc(-c2ccccc2)nn1-c1ccccc1`, the growth is -21% (active).

As for `Cc1[nH]c2ccc(F)cc2c1CCNC(=O)C1CCN(C(=O)c2ccccc2)C1` (stereo not given), the growth was 86.8% [25 µM].

In the case of `CCCCCc1cc[n+](CC(=O)c2ccccc2)cc1`, the growth was 86.9% and 76%.

On to `CCCCCN(CCCCC)CC(O)c1cc(C)c2ccc3cc(C(C)C)ccc3c2c1` (stereo not given), for which the growth is -71.1% (active).

As to `CNc1cccc2c1C(=O)c1cccc(N)c1C2=O`, the growth was 46.1%.
